# Reference: PubChem BioAssay (EPA / NIEHS)
# Active and inactive are the calls of the source. How the source made its calls: active means hit-call score of the fitted dose curve at least 0.9, where 1 is the maximum; inconclusive means response in the unintended direction; inactive means score below 0.9.
# Test: Tanguay_ZF_120hpf_ActivityScore_legacy: (Legacy) Oregon State University Tanguay Lab 120 Hour Post-fertilization zebrafish Assay Score for Activity (AID 2283742);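 on AC50: dechorionated Tropical 5D wild-type zebrafish embryos held singly per well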
# Procedure, shortened: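 Dechorionated 5D embryos, one per well, static exposure 6–120 hpf, 28C, sealed and dark; final DMSO 0.64% (vol/vol). Brightfield binary scoring of mortality plus 18 endpoints; gain-of-signal fit versus DMSO baseline.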
SMILES,outcome,AC50
CCCCCCCCc1ccc(O)cc1,inactive,–
C=CC(=O)OCCCCCC(C)C,inactive,–
CC(C)(c1ccccc1)c1ccc(O)c(C(C)(C)c2ccccc2)c1,inactive,–
Cc1ccccc1N,inactive,–
O=c1[nH]c(=O)[nH]c(=O)[nH]1,inactive,–
CC(C)(OO)c1ccccc1,inactive,–
O=C(O)C(F)(F)C(F)(F)C(F)(F)C(F)(F)C(F)(F)C(F)(F)C(F)(F)C(F)(F)C(F)(F)C(F)(F)F,inactive,–
Oc1cccc2cccnc12,–,39.6 µM (active)
O=C1C2(Cl)C3(Cl)C4(Cl)C(Cl)(Cl)C5(Cl)C3(Cl)C1(Cl)C5(Cl)C24Cl (stereo not given),–,71 µM (active)
CCC(=O)C(CC(C)N(C)C)(c1ccccc1)c1ccccc1 (stereo not given),inactive,–
CCC(C)(C)c1ccc(O)c(C(C)(C)CC)c1,inactive,–
CN(C)N=O,inactive,–
O=C(O)C(F)(F)C(F)(F)C(F)(F)C(F)(F)C(F)(F)C(F)(F)F,inactive,–
CC(C)(C)CC(C)(C)c1ccc(O)cc1,inactive,–
NC(=O)O,inactive,–
